Rows were chosen to be rich in hits. Some 3.3% of all compounds tested hit in one or more screens of this group.
MazF activator: activators of E. coli MazEF toxin-antitoxin RNase, primary screen, biochemical, fluorescence, uHTS | actives 0.32% (n = 350,000) | activation, % at 20 µM | Endoribonuclease toxin MazF (Escherichia coli (strain K12)), P0AE70 | FAM/BHQ RNA-DNA oligo cleavage fluorescence, 5 h; in the data active = activation above about 50%
Target sequence (P0AE70 whole entry, looked up): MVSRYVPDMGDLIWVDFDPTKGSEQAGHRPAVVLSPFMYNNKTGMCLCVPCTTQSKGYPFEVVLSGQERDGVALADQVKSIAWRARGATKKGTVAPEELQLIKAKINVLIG
BoNT-A LC inh2: BoNT/A light chain protease inhibitors, primary screen, biochemical, flow cytometry, MLPCN library; inhibition, % at 10 µM; actives 0.17% (n = 360,000); multiplex microsphere protease substrate cleavage; AID 588499, 2011
Anthrax LF prot: Bacillus anthracis LF protease inhibitors, primary screen, biochemical, multiplex microsphere, MLPCN library | Lethal factor (Bacillus anthracis), P15917 | multiplex microsphere protease cleavage assay | inhibition, % at 10 µM | actives 0.12% (n = 360,000) | AID 588501, 2011
PriA SSB inh: inhibitors of Klebsiella pneumoniae PriA binding to SSB C-terminal tail, primary screen, biochemical, AlphaScreen; PriA–SSB C-terminal tail interaction (Klebsiella pneumoniae); AlphaScreen SSBct-PriA binding, biotinylated peptide; inhibition, % at 33 µM; actives 0.6% (n = 430,000); AID 1272365, 2023; in the data active = inhibition mostly above about 37%, no sharp cut-off; inactive = mostly below about 20%
BoNT F protease: BoNT/F light chain protease inhibitors, primary screen, biochemical, flow cytometry, MLPCN library; inhibition, % at 10 µM; AID 588497, 2011; Multiplex microsphere protease cleavage assay; actives 0.22% (n = 360,000); in the data active = inhibition above about 35%, passing the limit was not always enough; inconclusive = no clear call, values can overlap the other calls
Autofluor counter: compound fluorescence in toxin protease inhibitor counterscreen; fluorescence intensity (no concentration beside the values); actives 3.1% (n = 360,000); compound autofluorescence counterscreen, microsphere flow cytometry; stronger effect = higher value; AID 624483; in the data active = fluorescence intensity above about 16000; inconclusive = no clear call, values can overlap the other calls
Large screens that a line does not name were inactive; ! = not active in a repeat. Rule as the data show it, unless noted: active = inhibition above about 30%; inconclusive = no clear call, values can overlap the other calls; inactive = below that.

O=[N+]([O-])c1ccc(N2CCN(Cc3ccccc3)CC2)c2ncccc12	none (no result: MazF activator, BoNT-A LC inh2, Anthrax LF prot, BoNT F protease, Autofluor counter)
N=c1n(CC(=O)c2ccc([N+](=O)[O-])cc2)c2ccccc2n1Cc1ccc(Cl)cc1	MazF activator 178
O=C(NCC1CCN(C(=O)c2cccnc2)CC1)c1ccco1	none (no result: MazF activator, BoNT-A LC inh2, Anthrax LF prot, BoNT F protease, Autofluor counter)
Cc1ccc(NC(=O)c2ccc3nnc(SCC(=O)Nc4cccc(F)c4)n3c2)cc1	none (no result: MazF activator, BoNT-A LC inh2, Anthrax LF prot, BoNT F protease, Autofluor counter)
Cc1cc(C)c2nc(C)cc(NN=Cc3ccc(O)cc3)c2c1	none (no result: MazF activator, BoNT-A LC inh2, Anthrax LF prot, BoNT F protease, Autofluor counter)
Cc1ccc(Sc2ncccc2[N+](=O)[O-])cc1	none
O=C1N(c2ccccc2)C2CS(=O)(=O)CC2N1c1cccc2ccccc12 (configuration not stated)	none (no result: MazF activator, BoNT-A LC inh2, Anthrax LF prot, BoNT F protease, Autofluor counter)
Cc1nc(NC(=O)COc2ccccc2)sc1C(=O)Nc1cccc(Cl)c1	BoNT-A LC inh2 inconclusive, Autofluor counter 24209
CCc1cc(C(=O)NC(C)C2CCCO2)cs1 (configuration not stated)	none
CCN1CCN(c2nc3c(c(=O)n(C)c(=O)n3C)n2C/C=C(/C)Cl)CC1	none (no result: MazF activator, BoNT-A LC inh2, Anthrax LF prot, BoNT F protease, Autofluor counter)
O=C(CSc1nnnn1-c1ccc(Cl)cc1)N1CCc2ccccc2C1	Autofluor counter 21981
CC(NC(=O)Nc1ccc2c(c1)OCO2)C1CCCO1 (configuration not stated)	Autofluor counter 23219
Cn1cnnc1SCC(=O)N(Cc1ccc2c(c1)OCO2)C1(C(=O)NC2CCCCC2)CCCC1	Autofluor counter 22413
O=C(NC(c1cccnc1)C1CCOCC1)c1ccc2ncsc2c1 (configuration not stated)	none (no result: MazF activator, BoNT-A LC inh2, Anthrax LF prot, BoNT F protease, Autofluor counter)
CCSc1nnc([C@@H](N)Cc2ccccc2)o1	Autofluor counter 21095
CCOC(=O)c1ccc2nc(NC(=O)CCSc3ccccc3)sc2c1	none (no result: MazF activator, BoNT-A LC inh2, Anthrax LF prot, BoNT F protease, Autofluor counter)
O=C(CSc1nc2c(c(=O)n1-c1ccc(OC(F)(F)F)cc1)SCC2)NC1CCCCC1	none (no result: MazF activator, BoNT-A LC inh2, Anthrax LF prot, BoNT F protease, Autofluor counter)
O=C(c1ccco1)N1CCN(C(=O)c2ccco2)CC1	none (no result: MazF activator, PriA SSB inh)
O=C(COc1ccc(Cl)cc1Cl)N1CCC(CN2C(=O)c3cccc4cccc(c34)C2=O)CC1	none (no result: MazF activator, BoNT-A LC inh2, Anthrax LF prot, BoNT F protease, Autofluor counter)
CCOc1c(Cl)cc(CNCC(O)c2ccccc2)cc1OC (configuration not stated)	none
COC(=O)c1ccc(-c2n[nH]c(=O)c3ccccc23)cc1	BoNT-A LC inh2 inconclusive, Autofluor counter 19671
CCN(CC)C(=O)CSc1nc2c(-c3ccccc3)c[nH]c2c(=O)n1C	none (no result: MazF activator, BoNT-A LC inh2, Anthrax LF prot, BoNT F protease, Autofluor counter)
Nc1nc(C2CC(=O)OC23CCCCC3)cs1 (configuration not stated)	none
CC(C)(C)c1nnc(NC(=O)C2CCN(c3ncccn3)CC2)s1	Autofluor counter 21096
Cc1cccc(C(=O)N=c2c(C#N)cc3c(=O)n4cccc(C)c4nc3n2Cc2ccco2)c1	MazF activator 53.8!
COc1cccc2[nH]c3c(N4CCC(C)CC4)ncnc3c12	Autofluor counter 23249
O=C(OCc1c(Cl)cccc1Cl)c1cccnc1Cl	BoNT-A LC inh2 inconclusive, Autofluor counter 24071
CCN1CCCC1CNCc1cc(OC)c(OC)c(OC)c1 (configuration not stated)	Autofluor counter 24874
CC(C)c1nc2ccccc2c2nnc(SCC(=O)NCc3ccco3)n12	none
COc1cccc2cc(C(=O)N3CCc4nc5ccc(F)cn5c(=O)c4C3)oc12	none (no result: MazF activator, BoNT-A LC inh2, Anthrax LF prot, BoNT F protease, Autofluor counter)
CC(=O)c1cccc(NC(=O)CSc2nnc(-c3cccc(C)c3)n2N)c1	none (no result: MazF activator, BoNT-A LC inh2, Anthrax LF prot, BoNT F protease, Autofluor counter)
Cc1ccc(S(=O)(=O)N2C(=O)CCC2C(=O)Nc2ccc3c(c2)OCCO3)cc1 (configuration not stated)	PriA SSB inh 96
CN=c1scc(-c2ccc(OC)cc2)n1N=C(C)c1cccnc1	PriA SSB inh 43.5 (no result: MazF activator, BoNT-A LC inh2, Anthrax LF prot, BoNT F protease, Autofluor counter)
CCNC(=S)NNC(=O)c1cc(-c2cccc(OC)c2)nc2ccccc12	none
O=C(CN1CCN(c2ccccn2)CC1)N1c2ccccc2CCc2ccccc21	Autofluor counter 20825
COc1ccc(Cc2nnc(SCC(=O)NCCc3ccccc3)o2)cc1	BoNT-A LC inh2 inconclusive, Autofluor counter 21339
Cc1cc(NS(=O)(=O)c2ccc(NC(=O)Nc3ccc4c(c3)OCO4)cc2)no1	BoNT-A LC inh2 inconclusive, Autofluor counter 16204
COc1cc(Br)cc2cc(C(=O)N3CCN(c4ccccn4)CC3)c(=O)oc12	Autofluor counter 23664
O=C(NCCCN1CCCC1=O)c1cccc(C(F)(F)F)c1	BoNT-A LC inh2 inconclusive, Autofluor counter 20148
N=c1n(CC(=O)c2ccc([N+](=O)[O-])cc2)c2ccccc2n1Cc1ccccc1Cl	none
COc1ccc(N(CC(=O)NCc2ccc(Cl)cc2)S(=O)(=O)c2c(C)noc2C)cc1	none
COc1cccc(C2NC(=O)c3ccccc3O2)c1OC (configuration not stated)	BoNT-A LC inh2 inconclusive, Autofluor counter 18893
COC(=O)c1sc2ncccc2c1OCc1c(Cl)cccc1Cl	Autofluor counter 19174
Cc1onc(-c2ccccc2)c1-c1nnc(-c2ccccc2C(F)(F)F)o1	none
Cc1ccc2nc(CSc3nc(C)cc(C)c3C#N)[nH]c2c1	Autofluor counter 21126
O=S(=O)(c1ccc(F)cc1)N1CCN(c2ccccn2)CC1	none
Cc1ccc(N2CC(C(=O)NCc3ccc4c(c3)OCO4)CC2=O)cc1C (configuration not stated)	BoNT-A LC inh2 inconclusive, Autofluor counter 22630
O=C(COc1cccc(C(F)(F)F)c1)Nc1ccccc1-c1cn2ccccc2n1	none (no result: MazF activator, BoNT-A LC inh2, Anthrax LF prot, BoNT F protease, Autofluor counter)
CCCC(C(=O)NC1CCCC1)N(C(=O)Cn1nnc(-c2ccc(C)o2)n1)C1CCCC1 (configuration not stated)	Autofluor counter 25114
C[C@](O)(CNC(=O)Cn1c(=O)oc2ccccc21)c1ccc(-c2ccccc2)cc1	none (no result: MazF activator, BoNT-A LC inh2, Anthrax LF prot, BoNT F protease, Autofluor counter)
Cc1cccc2sc(NC(=O)c3coc(NC(=O)c4cnccn4)n3)nc12	none (no result: MazF activator, BoNT-A LC inh2, Anthrax LF prot, BoNT F protease, Autofluor counter)
O=C(CSc1nnc2c(=O)n(-c3ccc(F)cc3)ccn12)NC[C@H]1CCCO1	none (no result: MazF activator, BoNT-A LC inh2, Anthrax LF prot, BoNT F protease, Autofluor counter)
CC(=NCCO)c1c(O)n(C2CCCCC2)c(=O)[nH]c1=O	none
O=C1c2cccc3cccc(c23)C(=O)N1CC1CCN(CC(O)COc2ccc3ccccc3c2)CC1 (configuration not stated)	PriA SSB inh 45
COc1ccc(CCNC(=O)CSc2nc3ccccc3o2)cc1OC	Autofluor counter 23875

Assay outcomes (PubChem)
